Test results as given in PubChem BioAssay AID1508635 (National Center for Advancing Translational Sciences (NCATS), 2021).
Results filed as inconclusive are left out. Activity calls are given as the source filed them. Calls come from the whole dose curve; as a rule, active = well fitted inhibition curve with a large enough effect; inconclusive = small, poorly fitted or top-dose-only effect; inactive = no such curve, though single readings can be large or run the other way. Numbered stars: 1 amine (or outer) side, 2 acyl side, 3 side chain; on linkers, the order of the positions; unused ones are H or OH. Square brackets hold non-standard residues; d marks the D form. Peptide text beside a SMILES is read from it. X1 = O=C([C@@H](CC(O)CCl)O[*:1])[*:2]; aIle = CC[C@@H](C)[C@H](N)C(=O)O; NMeV = CN[C@H](C(=O)O)C(C)C; NMeA = CN[C@@H](C)C(=O)O; βAla = NCCC(=O)O

What follows are compounds tested on zebrafish Abcb4 (ABCB1 homolog) (assay: qHTS for characterization and localization of zebrafish homologs of the human ABCB1 multidrug transporter: ABCB4 transfected cells). Details: CellTiter-Glo viability luminescence, 72 h; series mostly up to 15.2 µM.
Text: The zebrafish has emerged as a potential model to study the blood-brain barrier (BBB) given its similarities with mammalian systems. However, little information has been available with regard to homologous ATP-binding cassette transporters expressed at the zebrafish BBB. Two transporters that are highly expressed at the human BBB are P-glycoprotein (P-gp, encoded by the ABCB1 gene) and ABCG2 (encoded by the ABCG2 gene). In this study, we focus on characterization of P-gp homologs in the zebrafish, which has two genes that are homologous to human ABCB1 - abcb4 and abcb5. We generated stably-transfected cell lines to determine their substrate specificities. […] Zebrafish abcb4 also colocalized with claudin 5 expression in brain endothelial cells.
A high-throughput screen was performed as previously described on empty vector transfected cells, P-gp-overexpressing MDR-19 cells and cells transfected with full-length zebrafish abcb4 (ZF Abcb4) or abcb5 (ZF Abcb5). Briefly, cells were plated into 1536-well plates at a density of 500 cells/well in 5 uL media. P-gp substrate compounds (approximately 90) selected from our previous study were then added at varying concentrations using a 1536-head pin tool (Kalypsis, San Diego, CA) and plates were incubated at 37C in 5% CO2 for 72 h. CellTiter-Glo reagent (Promega) was dispensed into the wells, incubated for 5 min and luminescence was read on a ViewLux instrument (Perkin-Elmer).
Cytotoxic compounds were defined as those that yielded a curve class of -1.1, -1.2, -2.1, -2.2, -2.3, or -2.4, a maximum response of >50% and an AC50 of < 10 uM. All compounds from screening analysis were tested in Vector (empty vector control), MDR-19 (P-gp overexpressing), zebrafish abcb4 (ZF Abcb4) and abcb5 (ZF Abcb5) expression cell lines.
1. Tobie D Lee, Olivia W Lee, Kyle R Brimacombe, Lu Chen, Rajarshi Guha, Sabrina Lusvarghi, Bethilehem G Tebase, Carleen Klumpp-Thomas, Robert W Robey, Suresh V Ambudkar, Min Shen, Michael M Gottesman, Matthew D Hall. A High-Throughput Screen of a Library of Therapeutics Identifies Cytotoxic Substrates of P-glycoprotein. […]

Row | Compound | Potency
1 | CC[C@@H](C)[C@@H]1NC(=O)[C@@H]2CCCN2C(=O)[C@@H](CC(O)CCl)OC(=O)CCNC(=O)[C@H](C)N(C)C(=O)[C@H](C(C)C)N(C)C1=O (stereo partly drawn) (cyclo([NMeA][βAla][X1]P[aIle][NMeV])) | inactive
2 | C=CCON=C(C[C@H]1O[C@@H]2O[C@]3(C)CC[C@@H]4[C@H](C)CC[C@@H]([C@H]1C)[C@@]24OO3)[C@H]1O[C@@H]2O[C@]3(C)CC[C@H]4[C@H](C)CC[C@@H]([C@@H]1C)[C@@]24OO3 | 1870 nM (active)
3 | C[C@@H]1[C@@H](CC(C[C@H]2O[C@@H]3O[C@]4(C)CC[C@@H]5[C@H](C)CC[C@@H]([C@H]2C)[C@@]35OO4)C[S+](=O)([O-])c2ccc(COC(=O)N(C)C)cc2)O[C@@H]2O[C@]3(C)CC[C@H]4[C@H](C)CC[C@@H]1[C@@]24OO3 (stereo partly drawn) | 2350 nM (active)
